PubChem BioAssay (NCATS)
A number with no mark means an inactive call. For some of these results: Measured potencies and affinities stand elsewhere. The source made the active and inactive calls. No rule for the calls is given here.

Assays:
[1] = Ebola virus entry assay, green fluorescence channel
[2] = Ebola virus entry assay, blue channel fluorescence
[3] = Ebola virus entry assay, ratio channel
[4] = Ebola virus entry assay, reporter ratio channel; Channel type: primary
For efficacy in this document: 0% is about no effect.

SMILES	efficacy [1]	AC50 [2]	AC50 [3]	AC50 [4]	outcome [3]	outcome [2]	outcome [4]
COC(=O)C1=C(C)NC(C)=C(C(=O)OC(C)(C)CN(C)CCC(c2ccccc2)c2ccccc2)C1c1cccc([N+](=O)[O-])c1 (centres undefined)	39.5%	14.1 µM (active)	12.6 µM (active)	12.6 µM (active)			
CCCCCN=C(N)N/N=C/c1c[nH]c2ccc(OC)cc12	-150%	3.98 µM (active)	3.16 µM (active)	3.16 µM (active)			
O=C(CCCN1CC=C(n2c(=O)[nH]c3ccccc32)CC1)c1ccc(F)cc1	51%	17.8 µM (active)	17.8 µM (active)	17.8 µM (active)			
O=C(OCC(O)CO)c1ccccc1Nc1ccnc2cc(Cl)ccc12 (centres undefined)	41.9%	39.8 µM (active)	20 µM (active)	20 µM (active)			
CN(C)CCCOC1(Cc2ccccc2)CCCCCC1	64.1%	17.8 µM (active)	14.1 µM (active)	14.1 µM (active)			
C=CCc1ccccc1OCC(O)CNC(C)C (centres undefined)	42.4%	28.2 µM (active)	25.1 µM (active)	25.1 µM (active)			
c1ccc(CN(CC2=NCCN2)c2ccccc2)cc1	60.7%	39.8 µM (active)		39.8 µM (active)	inactive		
CCCN(CCC)C(=O)C(CCC(=O)OCCCN1CCN(CCOC(=O)Cc2c(C)n(C(=O)c3ccc(Cl)cc3)c3ccc(OC)cc23)CC1)NC(=O)c1ccccc1 (centres undefined)	156%	6.31 µM (active)	5.62 µM (active)	5.62 µM (active)			
CN1C[C@H](C(=O)N[C@]2(C)O[C@@]3(O)[C@@H]4CCCN4C(=O)[C@H](Cc4ccccc4)N3C2=O)C[C@@H]2c3cccc4[nH]cc(c34)C[C@H]21	95.4%	28.2 µM (active)	17.8 µM (active)	17.8 µM (active)			
CN1CCC(=C2c3ccccc3CCc3sccc32)CC1	69.4%	8.91 µM (active)	8.91 µM (active)	8.91 µM (active)			
CC(C(O)c1ccccc1)N(C)CCOC(c1ccccc1)c1ccccc1 (centres undefined)	65%	3.16 µM (active)	2.82 µM (active)	2.82 µM (active)			
COc1ccc2cc1Oc1ccc(cc1)C[C@H]1c3c(cc4c(c3Oc3cc5c(cc3OC)CCN(C)[C@@H]5C2)OCO4)CCN1C	73.2%	1.12 µM (active)	1.12 µM (active)	1.12 µM (active)			
COc1ccc2c(c1)c(CC(=O)O)c(C)n2C(=O)c1ccc(Cl)cc1	67.4%				inactive	inactive	inactive
CCCCOc1cc(C(=O)NCCN(CC)CC)c2ccccc2n1	119%	12.6 µM (active)	10 µM (active)	10 µM (active)			
CN1CCC(N(Cc2cccs2)c2ccccc2)CC1	53.5%	3.55 µM (active)	3.16 µM (active)	3.16 µM (active)			
O[C@@H](COc1cccc2ncccc12)CN1CCN(C2c3ccccc3[C@@H]3[C@H](c4ccccc42)C3(F)F)CC1 (some centres undefined)	34.8%	10 µM (active)	10 µM (active)	10 µM (active)			
